Screening results from PubChem BioAssay.
A selection: hits, their analogues and other compounds. The true share with any hit is near 4.5%.
TPT1 inhibitor – Candida albicans TPT1 enzyme inhibitors, primary screen, biochemical, fluorescence polarization; inhibition, % at 5 µM; AID 1962, 2009; actives 0.81% (n = 300,000); tRNA 2'-phosphotransferase TPT1 (Candida albicans SC5314); recombinant caTPT1, FP RNA substrate dephosphorylation;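 active means inhibition above the mean of all tested compounds plus 3 SD, set per screening campaign, cut at about 24% in these data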;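 further: plate controls were DMSO alone for no effect and ferristatin control at 100 nM for full effect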
EBNA-1 inh – EBNA-1 DNA-binding inhibitors, primary screen, biochemical, fluorescence polarization. inhibition, % at 14.8 µM. actives 0.34% (n = 300,000). AID 1950, 2009; in the data active means inhibition above about 28%
dFosB activator – activators of delta FosB homodimer, primary screen, biochemical, fluorescence polarization, TAMRA-CDK5 oligo, single point | Protein FosB (Mus musculus), P13346 | purified delta FosB; percent of positive-control signal above neutral wells | activation, % at 25 µM | actives 0.99% (n = 340,000);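 active means mean activation above about 17%, with every replicate also reaching it, limit read from the data, passing the limit was not always enough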
GRIN3A LBD mod – binders of NR3A ligand-binding domain, primary screen, biophysical, differential scanning fluorimetry, uHTS; Glutamate receptor ionotropic, NMDA 3A (GRIN3A) ligand-binding domain; NR3A LBD differential scanning fluorimetry, Tm shift; 0% = protein alone, 100% = glycine-bound protein; Tm shift relative to glycine control, % at 25 µM; actives 2.5% (n = 340,000);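 active means melting temperature shift of at least 10% of the positive control shift, at one fixed dose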
ZTA DNA inh – blocks Epstein-Barr virus ZTA, an EBNA-1 counter-screen; ZTA-DNA binding, fluorescence polarization; inhibition, % at 11 µM; actives 0.15% (n = 320,000); in the data active means inhibition above about 33%
Target sequence (P03206 whole entry, looked up): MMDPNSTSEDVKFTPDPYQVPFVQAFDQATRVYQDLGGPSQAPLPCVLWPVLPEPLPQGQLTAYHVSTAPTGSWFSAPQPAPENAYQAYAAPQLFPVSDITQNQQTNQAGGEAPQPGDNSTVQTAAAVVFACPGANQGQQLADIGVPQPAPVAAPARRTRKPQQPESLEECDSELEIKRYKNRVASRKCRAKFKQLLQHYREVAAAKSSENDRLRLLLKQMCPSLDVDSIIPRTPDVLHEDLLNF
Rpn11 block – Rpn11 (PSMD14) deubiquitinase inhibitors, primary screen, biochemical, fluorescence polarization, uHTS | inhibition, % at 20 µM | AID 588493, 2011 | human 26S proteasome, Ub4-pepOG fluorescence polarization; 20S core pre-blocked with epoxomicin | actives 0.59% (n = 360,000);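 active means inhibition at 20 µM, scaled to each plate's controls, above about 33%, limit read from the data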
caTPT1 confirm – Candida albicans TPT1 inhibitors, confirmation, biochemical, fluorescence polarization, triplicate | shares compounds with TPT1 inhibitor | recombinant caTPT1, RNase T1 coupled | inhibition, % at 5 µM | actives 74% (n = 2,400) | AID 2149, 2009;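 active means inhibition above the primary screen limit, the mean inhibition of all tested compounds plus 3 SD, cut at about 25% in these data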
RNase T1 inh – RNase T1 inhibitors, counter-screen for TPT1 inhibitor project, biochemical, fluorescence polarization; inhibition, % at 5 µM; AID 2153, 2009; shares compounds with TPT1 inhibitor; RNase T1 cleavage, 1536-well; actives 83% (n = 2,400);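 active means inhibition above the solvent-only control well mean plus 3 SD, limit set per screening run, cut at about 23% in these data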;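 further: plate controls were DMSO wells with enzyme for no effect and wells without RNase T1 for full effect; inhibitors block cleavage so intact labeled substrate keeps polarization high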
Target sequence (P00651 whole entry, looked up): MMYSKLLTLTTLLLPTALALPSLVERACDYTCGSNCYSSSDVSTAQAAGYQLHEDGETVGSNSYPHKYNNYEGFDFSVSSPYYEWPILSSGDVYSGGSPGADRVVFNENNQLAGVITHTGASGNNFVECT
* = called active by the depositor; nt = no result shown; ! = not active in a repeat.

SMILES	TPT1 inhibitor	EBNA-1 inh	dFosB activator	GRIN3A LBD mod	ZTA DNA inh	Rpn11 block	caTPT1 confirm	RNase T1 inh
O=C1NC(=O)C(=CN2CCc3ccccc32)C(=O)N1	4	-1	-2	-1	8	7	nt	nt
Cc1cccc(-n2c(O)c(/C=C/C=Nc3ccccc3)c(=O)[nH]c2=O)c1	183*	-13	9	-2	3	nt	187*	173*
O=c1[nH]c(=S)n(-c2ccc(Br)cc2)c(O)c1C=Nc1ccc(N2CCOCC2)cc1	-34	5	-3	5	6	-120	nt	nt
CN1C(=O)C(=CN2CCN(C(=O)c3ccco3)CC2)C(=O)N(C)C1=S	10	1	4	-1	5	16	nt	nt
Cc1cc(S(N)(=O)=O)ccc1N=Cc1c(O)n(-c2ccccc2)c(=O)[nH]c1=O	5	-4	-24	0	-9	1	nt	nt
O=C1NC(=O)N(Cc2ccccc2)C(=O)/C1=C\c1ccco1	66*	-3	-3	-2	9	29	17	23*
Cn1cccc1/C=C1/C(=O)NC(=O)N(Cc2ccc(F)cc2)C1=O	8	3	-10	-1	14	39	nt	nt
CNS(=O)(=O)c1ccc(N=Cc2c(O)n(-c3cccc(C)c3)c(=O)[nH]c2=O)cc1	26*	4	-1	-3	7	3	14	24*
CCN(CC)c1ccc(N=Cc2c(O)n(-c3ccc(Cl)cc3)c(=O)[nH]c2=O)cc1	27*	-4	-3	1	-9	nt	58*	72*
COC(=O)C1(C(=O)O)Cc2cc([N+](=O)[O-])ccc2N2CCCC21 (stereo unspecified)	4	11	-5	0	7	12	nt	nt
Cc1ccc(-n2c(O)c(C=Nc3ccc(S(=O)(=O)N(C)C)cc3)c(=O)[nH]c2=O)cc1	26*	7	-4	3	11	4	9	14
O=c1cccc2n1CC1CC2CN(CC(O)CN2CC3CC(C2)c2cccc(=O)n2C3)C1 (stereo unspecified)	0	-24	-3	0	8	-4	nt	nt
Cc1c(-c2cccc(Cl)c2)nc2ccccc2c1C(=O)N1CCC2(CC1)OCCO2	1	2	-6	-1	-1	3	nt	nt
CC(C)n1c(=O)c(C=Nc2ccc(S(N)(=O)=O)cc2)c(O)n(Cc2ccco2)c1=O	42*	5	-9	-2	-8	28	12	20
Cc1ccccc1-n1c(O)c(/C=N/c2nccs2)c(=O)[nH]c1=O	28*!	-6	5	0	-10	7	18	26*
O=c1[nH]c(=O)n(-c2cccc(Cl)c2)c(O)c1/C=N/c1ccccn1	30*	5	5	0	-10	10	18	24*
CC(=O)N1CCN(c2ccc(N=Cc3c(O)n(-c4ccc(Cl)cc4)c(=O)[nH]c3=O)cc2)CC1	15	-7	-12	0	6	1	nt	nt
Cc1ccc(N=Cc2c(O)n(-c3ccc(C)cc3)c(=O)[nH]c2=O)cc1	2	-2	2	1	-4	2	nt	nt
CNS(=O)(=O)c1ccc(N=Cc2c(O)n(-c3ccccc3)c(=O)[nH]c2=O)cc1	28*	11	-8	1	-2	3	17	25*
Cc1cccc(N2C(=O)NC(=O)/C(=C\c3ccc4c(c3)CCCN4Cc3ccccc3)C2=O)c1	92*	5	-1	-3	2	nt	152*	141*
